Results filed as inconclusive are left out. A number with no mark means an inactive call. Active and inactive are the calls of the source. Unless noted, calls follow the shape of the dose curve; as a rule, active = well fitted curve in the direction sought with a large enough effect in the repeat runs; inconclusive = weak or mixed curves; inactive = no such curve, though single readings can be large; an effect the other way counts as inactive or inconclusive.
System: not listed separately
Assay: qHTS assay to identify aromatase inhibitors - cell viability counter screen (AID 743084);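 also: cells stimulated with testosterone during compound exposure; nearly all actives have a fitted effect of over 55% in size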; also: potency is read from the fitted curve at half-maximal effect
Details: MCF-7 aro ERE viability, CellTiter-Fluor, 24 h; series mostly up to 70.3 µM; activity change, negative = cytotoxicity: at the top concentration
% is scaled to controls: 0 for no effect and ±100 for the full control effect.

Row | Structure (SMILES) | activity change, negative = cytotoxicity | Potency
1 | CC1CN(c2ccccc2)NC1=O (configuration not stated) | -3.9% | –
2 | Cc1c(N)cccc1N | -1.78% [at 95 µM] | –
3 | Cc1nc(-c2ccccn2)ncc1C(=O)Nn1cc(C)c2cc(F)ccc21 | -3.21% | –
4 | CN1CCC[C@@H]1Cc1c[nH]c2ccc(CCS(=O)(=O)c3ccccc3)cc12 | -12.8% | –
5 | OCc1ccccc1O | 10.4% | –
6 | CN(C)C(=O)NC1(c2ccccc2)CCN(CCC[C@]2(c3ccc(Cl)c(Cl)c3)CCCN(C(=O)c3ccccc3)C2)CC1 | – | 6.51 µM (active)

Target: Aryl hydrocarbon receptor (Homo sapiens) (UniProt P35869)
Sequence (P35869 whole entry, looked up): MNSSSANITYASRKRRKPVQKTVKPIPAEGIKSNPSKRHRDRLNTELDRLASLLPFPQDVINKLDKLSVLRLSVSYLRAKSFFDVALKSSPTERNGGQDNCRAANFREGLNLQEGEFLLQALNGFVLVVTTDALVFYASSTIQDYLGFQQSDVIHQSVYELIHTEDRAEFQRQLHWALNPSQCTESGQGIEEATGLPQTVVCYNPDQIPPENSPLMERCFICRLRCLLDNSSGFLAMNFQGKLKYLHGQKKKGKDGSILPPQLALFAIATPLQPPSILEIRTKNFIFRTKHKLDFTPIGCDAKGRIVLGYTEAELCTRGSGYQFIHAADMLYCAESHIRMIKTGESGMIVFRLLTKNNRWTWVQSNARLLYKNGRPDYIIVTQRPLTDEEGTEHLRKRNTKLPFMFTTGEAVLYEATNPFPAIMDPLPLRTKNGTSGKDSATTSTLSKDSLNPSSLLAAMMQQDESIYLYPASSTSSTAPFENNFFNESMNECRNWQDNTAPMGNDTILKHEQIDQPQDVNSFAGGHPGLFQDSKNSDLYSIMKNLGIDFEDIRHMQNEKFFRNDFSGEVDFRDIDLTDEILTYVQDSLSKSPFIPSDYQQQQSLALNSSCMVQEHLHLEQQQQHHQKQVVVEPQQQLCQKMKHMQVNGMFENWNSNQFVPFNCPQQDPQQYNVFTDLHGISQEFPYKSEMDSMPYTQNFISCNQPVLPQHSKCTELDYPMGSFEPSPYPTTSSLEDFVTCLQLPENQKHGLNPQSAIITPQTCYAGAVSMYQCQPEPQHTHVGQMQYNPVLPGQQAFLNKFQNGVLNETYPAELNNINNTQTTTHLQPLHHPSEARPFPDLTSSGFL
Assay: qHTS assay to identify small molecule that activate the aryl hydrocarbon receptor (AhR) signaling pathway (AID 743085);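 also: HG2L7.5c1 human HepG2 liver cells with stably integrated DRE-driven firefly reporter; nearly all actives have a fitted effect of over 15% in size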
Details: HepG2 AhR-luc (HG2L7.5c1), luciferase, 24 h; series mostly up to 70.3 µM; activation: at the top concentration
Procedure, shortened: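 Cell line HG2L7.5c1 (human hepatoma, 20× DRE-luc). Plated, 5 h 37C, compound/DMSO added, 24 h 37C. CellTiter-Fluor 30 min 37C → fluorescence; then ONE-Glo 30 min RT → luminescence.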

Row | Structure (SMILES) | activation
7 | Cc1c[nH]c(=S)[nH]c1=O | -0.0452%
8 | CCC(=O)c1ccc2c(c1)N(CCCN(C)C)c1ccccc1S2 | 6.01%
9 | CC1=NN(c2cc(Cl)c(S(=O)(=O)O)cc2Cl)C(=O)C1N=Nc1ccc(S(=O)(=O)O)cc1 (configuration not stated) | 1.71%
10 | Cc1cc(NS(=O)(=O)c2ccc(N)cc2)nc(C)n1 | -0.0976%
11 | O=C(C(Cl)Cl)N1CCOC12CCCCC2 | -0.137%
12 | CN(C)CC[C@@H](c1ccc(Cl)cc1)c1ccccn1 | -2.1%
13 | CC(C)C(=O)OCC(C)(C)C(O)C(C)C (configuration not stated) | -1.09% [at 95 µM]

System: not listed separately
Assay: qHTS assay to identify small molecule that activate the aryl hydrocarbon receptor (AhR) signaling pathway - cell viability counter screen (AID 743086);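 also: HepG2 liver cells carrying the AhR DRE luciferase reporter; nearly all actives have a fitted effect of over 45% in size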
Details: HepG2-AhR-luc viability, CellTiter-Fluor, 24 h; series mostly up to 70.3 µM; viability change, negative = cytotoxic: at the top concentration
Procedure, shortened: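 HepG2-AhR-luc (HG2L7.5c1) cells, 4000/well, were preincubated 5 h at 37C, exposed to compound in qHTS format for 24 hr at 37C, then given CellTiter-Fluor for 30 min; viability was read as fluorescence in the reporter wells.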

Row | Structure (SMILES) | viability change, negative = cytotoxic
14 | CCC/C=C/CO | 2.01%
15 | Cc1c[nH]c(=S)[nH]c1=O | -1.53%
16 | CCCCCCOc1ccc(N)cc1 | 6.54%
17 | CCOc1ccc(NS(=O)(=O)c2ccc(N)cc2)nn1 | 21.9%
18 | O=C(C(Cl)Cl)N1CCOC12CCCCC2 | -21.5%
19 | CN(C)CC[C@@H](c1ccc(Cl)cc1)c1ccccn1 | -19.5%
20 | CC(C)C(=O)OCC(C)(C)C(O)C(C)C (configuration not stated) | 1.36% [at 95 µM]

Target: Peroxisome proliferator-activated receptor gamma (Homo sapiens) (UniProt P37231)
Sequence (P37231 whole entry, looked up): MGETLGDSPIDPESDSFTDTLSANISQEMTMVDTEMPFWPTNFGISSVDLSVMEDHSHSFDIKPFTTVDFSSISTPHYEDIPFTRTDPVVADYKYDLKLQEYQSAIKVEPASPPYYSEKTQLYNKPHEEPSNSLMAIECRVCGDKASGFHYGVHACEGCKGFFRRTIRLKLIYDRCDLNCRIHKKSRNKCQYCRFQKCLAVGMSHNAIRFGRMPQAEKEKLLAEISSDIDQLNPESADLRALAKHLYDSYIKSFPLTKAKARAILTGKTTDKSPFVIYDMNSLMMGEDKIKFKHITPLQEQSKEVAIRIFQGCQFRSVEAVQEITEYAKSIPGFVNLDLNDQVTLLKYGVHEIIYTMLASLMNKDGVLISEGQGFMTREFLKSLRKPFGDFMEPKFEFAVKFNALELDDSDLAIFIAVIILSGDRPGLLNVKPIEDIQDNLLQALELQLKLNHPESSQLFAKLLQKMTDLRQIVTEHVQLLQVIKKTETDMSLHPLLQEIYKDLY
Assay: qHTS assay to identify small molecule agonists of the peroxisome proliferator-activated receptor gamma (PPARg) signaling pathway (AID 743094; active = well fitted activation curve with a large enough effect in the signal ratio in the repeat runs, not every such curve was filed as active; the % refers to the signal ratio)
Details: HEK293H PPARg-UAS-bla, beta-lactamase FRET ratio, 17 h; series mostly up to 57 µM; activation: at the top concentration
Procedure, shortened: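 Cells from the PPARg UAS-bla HEK293H line are plated and incubated 5 h at 37C. Compounds in DMSO are pinned in and left 17 h at 37C. LiveBLAzer B/G substrate is then added for 1 h at room temperature before fluorescence is measured.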

Row | Structure (SMILES) | activation
21 | CCC/C=C/CO | 3.71%
22 | Cc1c[nH]c(=S)[nH]c1=O | -7.99%
23 | CC1=NN(c2cc(Cl)c(S(=O)(=O)O)cc2Cl)C(=O)C1N=Nc1ccc(S(=O)(=O)O)cc1 (configuration not stated) | 1.46%
24 | CCCCCCOc1ccc(N)cc1 | -8.03%
25 | CCCC1CCC(=O)O1 (configuration not stated) | -2.73%
26 | Cc1cc(NS(=O)(=O)c2ccc(N)cc2)nc(C)n1 | 2.13%
27 | O=C(C(Cl)Cl)N1CCOC12CCCCC2 | -2.24%
28 | CC(C)C(=O)OCC(C)(C)C(O)C(C)C (configuration not stated) | -3% [at 78.9 µM]

Target: Peroxisome proliferator-activated receptor gamma (Homo sapiens) (UniProt P37231)
Assay: qHTS assay to identify small molecule antagonists of the peroxisome proliferator-activated receptor gamma (PPARg) signaling pathway (AID 743191; calls by dose curve; also: nearly all actives have a fitted effect of over 30% in size; also: potency is read from the fitted curve at half-maximal effect)
Details: HEK293H PPARg-UAS-bla, beta-lactamase ratio, antagonist, 17 h; series mostly up to 62.6 µM; ratio activity, negative = inhibition: at the top concentration
Procedure, shortened: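 GeneBLAzer PPARg UAS-bla HEK293H cells carrying a UAS-driven beta-lactamase reporter were plated at 3000 cells/well, preincubated 5 h at 37C, then given compound for 17 h at 37C; LiveBLAzer B/G FRET substrate was read after 1 h at room temperature.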

Row | Structure (SMILES) | ratio activity, negative = inhibition [%] | Potency
29 | C/C(=N\O)[C@@H](C)NCC(C)(C)CN[C@H](C)/C(C)=N/O | -0.895 | –
30 | O=Cc1ccc(O)c(O)c1O | 4.34 | –
31 | Cc1c[nH]c(=S)[nH]c1=O | -4.23 | –
32 | CC[C@H]1CC[C@H](NCc2cc3c(cc2OC)[C@H]2C[C@H]2C(=O)N3C)[C@H](c2ccccc2)N1 | -22.9 | –
33 | Cc1onc(-c2ccccc2)c1C(=O)Cl | 3.48 | –
34 | CC1=NN(c2cc(Cl)c(S(=O)(=O)O)cc2Cl)C(=O)C1N=Nc1ccc(S(=O)(=O)O)cc1 (configuration not stated) | -11.6 | –
35 | CCCCCCOc1ccc(N)cc1 | -25 | –
36 | O=C(CCCl)NCc1ccccc1 | -1.37 | –
37 | CN1CCN(N)CC1 | 6.01 | –
38 | COC(=O)N[C@H](C(=O)N[C@@H](Cc1ccccc1)[C@@H](O)CN(Cc1ccc(-c2ccccn2)cc1)NC(=O)[C@@H](NC(=O)OC)C(C)(C)C)C(C)(C)C | -13.3 | –
39 | CCOC(=O)c1cc(=O)c2c(OCC(COc3cccc4oc(C(=O)OCC)cc(=O)c34)OC(=O)[C@@H](N)CCCCN)cccc2o1 | 1.29 | –
40 | NC(=O)NS(=O)(=O)c1ccc(Cl)cc1 | 5.51 | –
41 | Cc1nc(N)nc(N)c1-c1ccc(Cl)c(Cl)c1 | – | 1.88 µM (active)
42 | CC(Oc1c(Cl)cccc1Cl)C1=NCCN1 (configuration not stated) | -0.185 | –
